Laboratory results taken from PubChem BioAssay (EPA / NIEHS).
Results filed as inconclusive are left out. Active and inactive are the calls of the source. Rule for the calls: active = hit-call score of the fitted dose curve at least 0.9, where 1 is the maximum; inconclusive = response in the unintended direction; inactive = score below 0.9.

The compounds below were run on xenobiotic metabolism (CYP1A2), CYP1A2 (gene 1544) (assay: CLD_CYP1A2_48hr: CellzDirect (CLD) Gene Expression Assay for xenobiotic metabolism (CYP1A2) at 48 hours (AID 2283703)).
How it was run: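 Cytotoxicity was flagged yes/no from morphology, while CYP1A2 transcript induction was detected by qNPA chemiluminescence after a 48-hour exposure. Human primary hepatocyte cultures from separate donors received fresh dosing solutions daily over two days, with 0.2% DMSO as vehicle and baseline.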
With `O=C(O)COc1nc(Cl)c(Cl)cc1Cl` the outcome was “inactive”.
For `COC(=O)N(OC)c1ccccc1COc1ccn(-c2ccc(Cl)cc2)n1`, the AC50 was 0.54 µM (active).
For `CCCN(CCC)c1c([N+](=O)[O-])cc(S(N)(=O)=O)cc1[N+](=O)[O-]`, the outcome was “inactive”.
`C=CCC1=C(C)C(OC(=O)C2C(C=C(C)C)C2(C)C)CC1=O` (stereo not given) was tested, and the outcome was “inactive”.
In the case of `CCOP(=S)(OCC)SCn1c(=O)oc2cc(Cl)ccc21`, the AC50 is reported as 3.96 µM (active).

These compounds were tested on Broad substrate specificity ATP-binding cassette transporter ABCG2 (Homo sapiens) (UniProt Q9UNQ0) (assay: CLD_ABCG2_48hr: CellzDirect (CLD) Gene Expression Assay for ABC Transporter (ABCG2) at 48 hours (AID 2283704);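 for AC50: potency for induction of ABCG2 mRNA above the DMSO baseline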).
Sequence of Broad substrate specificity ATP-binding cassette transporter ABCG2 (Homo sapiens) (Q9UNQ0 whole entry, looked up): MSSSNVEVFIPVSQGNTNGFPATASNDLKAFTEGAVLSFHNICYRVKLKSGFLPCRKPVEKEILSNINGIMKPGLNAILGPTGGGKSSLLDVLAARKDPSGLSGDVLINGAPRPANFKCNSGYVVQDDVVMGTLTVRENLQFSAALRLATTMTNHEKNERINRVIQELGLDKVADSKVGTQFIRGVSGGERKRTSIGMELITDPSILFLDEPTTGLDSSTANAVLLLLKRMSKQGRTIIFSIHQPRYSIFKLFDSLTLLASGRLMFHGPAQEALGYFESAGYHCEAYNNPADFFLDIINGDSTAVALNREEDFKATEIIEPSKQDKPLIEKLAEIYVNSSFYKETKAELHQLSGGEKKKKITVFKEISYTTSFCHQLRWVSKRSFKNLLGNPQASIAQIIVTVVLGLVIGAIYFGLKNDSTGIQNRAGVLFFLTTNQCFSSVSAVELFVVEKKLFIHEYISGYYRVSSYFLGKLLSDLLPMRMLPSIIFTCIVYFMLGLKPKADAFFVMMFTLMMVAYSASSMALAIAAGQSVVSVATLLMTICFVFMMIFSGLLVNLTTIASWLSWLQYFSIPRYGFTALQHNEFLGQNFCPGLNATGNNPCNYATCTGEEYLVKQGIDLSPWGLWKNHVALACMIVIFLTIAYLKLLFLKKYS
How it was run: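 ABCG2 transcript measured at 48 h by quantitative nuclease protection (chemiluminescent) and fitted for increase relative to 0.2% DMSO. Hepatocyte cultures from separate donors got fresh compound daily over two days; morphology annotated cytotoxicity.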
For `CC1COC(Cn2cncn2)(c2ccc(Oc3ccc(Cl)cc3)cc2Cl)O1` (stereo not given), the outcome was “inactive”.
For `COP(=S)(OC)Oc1nc(Cl)c(Cl)cc1Cl`, the outcome was “inactive”.
With `O=C(O)COc1nc(Cl)c(Cl)cc1Cl` the outcome was “inactive”.
In the case of `CC(C)C1(C)N=C(c2nc3ccccc3cc2C(=O)O)NC1=O` (stereo not given), the outcome is reported as “inactive”.
`COC(=O)N(OC)c1ccccc1COc1ccn(-c2ccc(Cl)cc2)n1` was tested, and the AC50 was 20 µM (active).
For `CNC(=S)S`, the outcome was “inactive”.
`Oc1ccccc1-c1ccccc1` was tested, and the outcome was “inactive”.
With `CCCN(CCC)c1c([N+](=O)[O-])cc(S(N)(=O)=O)cc1[N+](=O)[O-]` the outcome was “inactive”.
`CCCC1COC(Cn2cncn2)(c2ccc(Cl)cc2Cl)O1` (stereo not given) was tested, and the outcome was “inactive”.
In the case of `CCOc1cc(Oc2ccc(C(F)(F)F)cc2Cl)ccc1[N+](=O)[O-]`, the outcome is reported as “inactive”.
In the case of `C=CCC1=C(C)C(OC(=O)C2C(C=C(C)C)C2(C)C)CC1=O` (stereo not given), the outcome is reported as “inactive”.
With `C=CC1(C)OC(=O)N(c2cc(Cl)cc(Cl)c2)C1=O` (stereo not given) the outcome was “inactive”.
`CN(C)C(=S)SSC(=S)N(C)C` was tested, and the outcome was “inactive”.
`O=C(Nc1ccccc1)Nc1ccnc(Cl)c1` was tested, and the outcome was “inactive”.
`CCc1nn(C)c(C(=O)NCc2ccc(C(C)(C)C)cc2)c1Cl` was tested, and the AC50 was 26.2 µM (active).
